Experiments:
Assay in all cases: PBM; 200 nM protein, PBS
Conditions in all cases: dsDNA, one strand shown
HESX1 [1] = molecular target: HESX1 (Homo sapiens, UniProt Q9UBX0 95-180, R165K)
ALX4 [2] = molecular target: ALX4 (Homo sapiens, UniProt Q9H161 200-286)
PRRX1 [3] = molecular target: PRRX1 (Homo sapiens, UniProt P54821 80-166, F113S)
ALX4 [4] = molecular target: ALX4 (Homo sapiens, UniProt Q9H161 200-286, Q225E)
HESX1 [5] = molecular target: HESX1 (Homo sapiens, UniProt Q9UBX0 95-180)
MSX2 [6] = molecular target: MSX2 (Homo sapiens, UniProt P35548 130-214, R199I)
Chain of MSX2 (Homo sapiens, UniProt P35548 130-214, R199I) (P35548 130-214 R199I): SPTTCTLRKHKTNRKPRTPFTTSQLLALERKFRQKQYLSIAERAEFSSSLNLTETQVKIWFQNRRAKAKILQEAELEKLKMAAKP

ALX1 [7] = molecular target: ALX1 (Homo sapiens, UniProt Q15699 118-204, L144V)
Chain of ALX1 (Homo sapiens, UniProt Q15699 118-204, L144V) (Q15699 118-204 L144V): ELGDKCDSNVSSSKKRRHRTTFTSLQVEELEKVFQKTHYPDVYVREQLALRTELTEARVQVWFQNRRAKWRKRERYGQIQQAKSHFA

ALX1 [8] = molecular target: ALX1 (Homo sapiens, UniProt Q15699 118-204, L144R)
Chain of ALX1 (Homo sapiens, UniProt Q15699 118-204, L144R) (Q15699 118-204 L144R): as the sequence (Q15699 118-204 L144V) above, with V27R counted along it

PROP1 [9] = molecular target: PROP1 (Homo sapiens, UniProt O75360 56-141)
Chain of PROP1 (Homo sapiens, UniProt O75360 56-141) (O75360 56-141): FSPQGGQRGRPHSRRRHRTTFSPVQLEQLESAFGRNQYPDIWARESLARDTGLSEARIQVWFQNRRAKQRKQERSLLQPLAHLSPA

HESX1 [10] = molecular target: HESX1 (Homo sapiens, UniProt Q9UBX0 95-180, R109Q)
Chain of HESX1 (Homo sapiens, UniProt Q9UBX0 95-180, R109Q) (Q9UBX0 95-180 R109Q): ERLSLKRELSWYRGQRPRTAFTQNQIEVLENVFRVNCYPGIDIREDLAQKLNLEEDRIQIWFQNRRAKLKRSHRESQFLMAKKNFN

PROP1 [11] = molecular target: PROP1 (Homo sapiens, UniProt O75360 56-141, R99H)
Chain of PROP1 (Homo sapiens, UniProt O75360 56-141, R99H) (O75360 56-141 R99H): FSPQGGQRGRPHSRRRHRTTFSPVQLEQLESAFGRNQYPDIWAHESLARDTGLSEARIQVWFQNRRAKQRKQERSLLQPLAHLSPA

ALX3 = ALX3 (Homo sapiens, UniProt O95076 139-225, L168Q)
Chain of ALX3 (O95076 139-225 L168Q): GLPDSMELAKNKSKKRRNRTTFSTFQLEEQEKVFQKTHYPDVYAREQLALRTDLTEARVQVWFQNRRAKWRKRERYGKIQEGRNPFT

HESX1 [12] = molecular target: HESX1 (Homo sapiens, UniProt Q9UBX0 95-180, P111T)
Chain of HESX1 (Homo sapiens, UniProt Q9UBX0 95-180, P111T) (Q9UBX0 95-180 P111T): as the sequence (Q9UBX0 95-180 R109Q) above, with Q15R, P17T counted along it

PROP1 [13] = molecular target: PROP1 (Homo sapiens, UniProt O75360 56-141, F88S)
Chain of PROP1 (Homo sapiens, UniProt O75360 56-141, F88S) (O75360 56-141 F88S): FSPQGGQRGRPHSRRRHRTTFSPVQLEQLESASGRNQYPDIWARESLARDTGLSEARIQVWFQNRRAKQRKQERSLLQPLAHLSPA

MSX2 [14] = molecular target: MSX2 (Homo sapiens, UniProt P35548 130-214, F161Y)
Chain of MSX2 (Homo sapiens, UniProt P35548 130-214, F161Y) (P35548 130-214 F161Y): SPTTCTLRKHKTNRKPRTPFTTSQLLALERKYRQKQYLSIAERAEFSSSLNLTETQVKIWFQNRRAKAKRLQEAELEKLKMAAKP

HESX1 [15] = molecular target: HESX1 (Homo sapiens, UniProt Q9UBX0 95-180, F115L)
Chain of HESX1 (Homo sapiens, UniProt Q9UBX0 95-180, F115L) (Q9UBX0 95-180 F115L): as the sequence (Q9UBX0 95-180 R109Q) above, with Q15R, F21L counted along it

PRRX1 [16] = molecular target: PRRX1 (Homo sapiens, UniProt P54821 80-166)
Chain of PRRX1 (Homo sapiens, UniProt P54821 80-166) (P54821 80-166): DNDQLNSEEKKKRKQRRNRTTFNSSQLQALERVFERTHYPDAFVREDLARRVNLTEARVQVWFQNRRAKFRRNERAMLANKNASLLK

ALX1 [17] = molecular target: ALX1 (Homo sapiens, UniProt Q15699 118-204)
Chain of ALX1 (Homo sapiens, UniProt Q15699 118-204) (Q15699 118-204): as the sequence (Q15699 118-204 L144V) above, with V27L counted along it

Chain of HESX1 (Homo sapiens, UniProt Q9UBX0 95-180) (Q9UBX0 95-180): as the sequence (Q9UBX0 95-180 R109Q) above, with Q15R counted along it
Chain of HESX1 (Homo sapiens, UniProt Q9UBX0 95-180, R165K) (Q9UBX0 95-180 R165K): as the sequence (Q9UBX0 95-180 R109Q) above, with Q15R, R71K counted along it
Chain of ALX4 (Homo sapiens, UniProt Q9H161 200-286, Q225E) (Q9H161 200-286 Q225E): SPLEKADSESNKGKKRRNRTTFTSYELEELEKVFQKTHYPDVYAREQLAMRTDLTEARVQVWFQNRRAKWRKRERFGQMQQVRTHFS
Chain of PRRX1 (Homo sapiens, UniProt P54821 80-166, F113S) (P54821 80-166 F113S): as the sequence (P54821 80-166) above, with F34S counted along it
Chain of ALX4 (Homo sapiens, UniProt Q9H161 200-286) (Q9H161 200-286): as the sequence (Q9H161 200-286 Q225E) above, with E26Q counted along it

## ATAATTGC
HESX1 [1]
  binding signal: 12.2 upbm affinity estimate (log intensity, higher = more binding, comparable within an allelic series)
ALX4 [2]
  binding signal: 13.6 upbm affinity estimate (log intensity, higher = more binding, comparable within an allelic series)
PRRX1 [3]
  binding signal: 11.1 upbm affinity estimate (log intensity, higher = more binding, comparable within an allelic series)
ALX4 [4]
  binding signal: 12.7 upbm affinity estimate (log intensity, higher = more binding, comparable within an allelic series)
HESX1 [5]
  binding signal: 12.4 upbm affinity estimate (log intensity, higher = more binding, comparable within an allelic series)
MSX2 [6]
  binding signal: 12.9 upbm affinity estimate (log intensity, higher = more binding, comparable within an allelic series)
ALX1 [7]
  binding signal: 11.4 upbm affinity estimate (log intensity, higher = more binding, comparable within an allelic series)
ALX1 [8]
  binding signal: 11.1 upbm affinity estimate (log intensity, higher = more binding, comparable within an allelic series)
PROP1 [9]
  binding signal: 11.1 upbm affinity estimate (log intensity, higher = more binding, comparable within an allelic series)
HESX1 [10]
  binding signal: 8.36 upbm affinity estimate (log intensity, higher = more binding, comparable within an allelic series)
PROP1 [11]
  binding signal: 10.9 upbm affinity estimate (log intensity, higher = more binding, comparable within an allelic series)
ALX3
  binding signal: 10.3 upbm affinity estimate (log intensity, higher = more binding, comparable within an allelic series)
HESX1 [12]
  binding signal: 10.6 upbm affinity estimate (log intensity, higher = more binding, comparable within an allelic series)
PROP1 [13]
  binding signal: 7.6 upbm affinity estimate (log intensity, higher = more binding, comparable within an allelic series)
MSX2 [14]
  binding signal: 13.6 upbm affinity estimate (log intensity, higher = more binding, comparable within an allelic series)
HESX1 [15]
  binding signal: 7.74 upbm affinity estimate (log intensity, higher = more binding, comparable within an allelic series)
PRRX1 [16]
  binding signal: 13.2 upbm affinity estimate (log intensity, higher = more binding, comparable within an allelic series)

## CCAGCGCA
HESX1 [1]
  binding signal: 6.46 upbm affinity estimate (log intensity, higher = more binding, comparable within an allelic series)
HESX1 [5]
  binding signal: 6.4 upbm affinity estimate (log intensity, higher = more binding, comparable within an allelic series)
MSX2 [6]
  binding signal: 9.46 upbm affinity estimate (log intensity, higher = more binding, comparable within an allelic series)
HESX1 [10]
  binding signal: 6.49 upbm affinity estimate (log intensity, higher = more binding, comparable within an allelic series)
HESX1 [12]
  binding signal: 6.38 upbm affinity estimate (log intensity, higher = more binding, comparable within an allelic series)
MSX2 [14]
  binding signal: 9.44 upbm affinity estimate (log intensity, higher = more binding, comparable within an allelic series)
HESX1 [15]
  binding signal: 6.38 upbm affinity estimate (log intensity, higher = more binding, comparable within an allelic series)

## CAGCCAGG
HESX1 [1]
  binding signal: 6.31 upbm affinity estimate (log intensity, higher = more binding, comparable within an allelic series)
HESX1 [5]
  binding signal: 6.36 upbm affinity estimate (log intensity, higher = more binding, comparable within an allelic series)
HESX1 [10]
  binding signal: 6.38 upbm affinity estimate (log intensity, higher = more binding, comparable within an allelic series)
HESX1 [12]
  binding signal: 6.49 upbm affinity estimate (log intensity, higher = more binding, comparable within an allelic series)
HESX1 [15]
  binding signal: 6.49 upbm affinity estimate (log intensity, higher = more binding, comparable within an allelic series)

## GCCGGTCC
HESX1 [1]
  binding signal: 6.49 upbm affinity estimate (log intensity, higher = more binding, comparable within an allelic series)
HESX1 [5]
  binding signal: 6.35 upbm affinity estimate (log intensity, higher = more binding, comparable within an allelic series)
HESX1 [10]
  binding signal: 6.44 upbm affinity estimate (log intensity, higher = more binding, comparable within an allelic series)
HESX1 [12]
  binding signal: 6.43 upbm affinity estimate (log intensity, higher = more binding, comparable within an allelic series)
HESX1 [15]
  binding signal: 6.58 upbm affinity estimate (log intensity, higher = more binding, comparable within an allelic series)

## GCCAGCCC
HESX1 [1]
  binding signal: 6.58 upbm affinity estimate (log intensity, higher = more binding, comparable within an allelic series)
HESX1 [5]
  binding signal: 6.38 upbm affinity estimate (log intensity, higher = more binding, comparable within an allelic series)
ALX1 [7]
  binding signal: 6.53 upbm affinity estimate (log intensity, higher = more binding, comparable within an allelic series)
ALX1 [8]
  binding signal: 6.62 upbm affinity estimate (log intensity, higher = more binding, comparable within an allelic series)
HESX1 [10]
  binding signal: 6.42 upbm affinity estimate (log intensity, higher = more binding, comparable within an allelic series)
HESX1 [12]
  binding signal: 6.51 upbm affinity estimate (log intensity, higher = more binding, comparable within an allelic series)
HESX1 [15]
  binding signal: 6.51 upbm affinity estimate (log intensity, higher = more binding, comparable within an allelic series)
ALX1 [17]
  binding signal: 6.43 upbm affinity estimate (log intensity, higher = more binding, comparable within an allelic series)

## AATAATTG
HESX1 [1]
  binding signal: 12.3 upbm affinity estimate (log intensity, higher = more binding, comparable within an allelic series)
ALX4 [2]
  binding signal: 13.5 upbm affinity estimate (log intensity, higher = more binding, comparable within an allelic series)
PRRX1 [3]
  binding signal: 11.2 upbm affinity estimate (log intensity, higher = more binding, comparable within an allelic series)
ALX4 [4]
  binding signal: 12.8 upbm affinity estimate (log intensity, higher = more binding, comparable within an allelic series)
HESX1 [5]
  binding signal: 12.4 upbm affinity estimate (log intensity, higher = more binding, comparable within an allelic series)
MSX2 [6]
  binding signal: 12.6 upbm affinity estimate (log intensity, higher = more binding, comparable within an allelic series)
ALX1 [7]
  binding signal: 11.5 upbm affinity estimate (log intensity, higher = more binding, comparable within an allelic series)
ALX1 [8]
  binding signal: 11.3 upbm affinity estimate (log intensity, higher = more binding, comparable within an allelic series)
PROP1 [9]
  binding signal: 11 upbm affinity estimate (log intensity, higher = more binding, comparable within an allelic series)
HESX1 [10]
  binding signal: 8.84 upbm affinity estimate (log intensity, higher = more binding, comparable within an allelic series)
PROP1 [11]
  binding signal: 11.1 upbm affinity estimate (log intensity, higher = more binding, comparable within an allelic series)
ALX3
  binding signal: 10.3 upbm affinity estimate (log intensity, higher = more binding, comparable within an allelic series)
HESX1 [12]
  binding signal: 10.8 upbm affinity estimate (log intensity, higher = more binding, comparable within an allelic series)
PROP1 [13]
  binding signal: 7.6 upbm affinity estimate (log intensity, higher = more binding, comparable within an allelic series)
MSX2 [14]
  binding signal: 13.4 upbm affinity estimate (log intensity, higher = more binding, comparable within an allelic series)
HESX1 [15]
  binding signal: 8.12 upbm affinity estimate (log intensity, higher = more binding, comparable within an allelic series)
PRRX1 [16]
  binding signal: 13.2 upbm affinity estimate (log intensity, higher = more binding, comparable within an allelic series)

## AGGCCCGC
HESX1 [1]
  binding signal: 6.43 upbm affinity estimate (log intensity, higher = more binding, comparable within an allelic series)
HESX1 [5]
  binding signal: 6.37 upbm affinity estimate (log intensity, higher = more binding, comparable within an allelic series)
HESX1 [10]
  binding signal: 6.38 upbm affinity estimate (log intensity, higher = more binding, comparable within an allelic series)
HESX1 [12]
  binding signal: 6.39 upbm affinity estimate (log intensity, higher = more binding, comparable within an allelic series)
HESX1 [15]
  binding signal: 6.43 upbm affinity estimate (log intensity, higher = more binding, comparable within an allelic series)

## CGACGCGA
HESX1 [1]
  binding signal: 6.36 upbm affinity estimate (log intensity, higher = more binding, comparable within an allelic series)
HESX1 [5]
  binding signal: 6.45 upbm affinity estimate (log intensity, higher = more binding, comparable within an allelic series)
HESX1 [10]
  binding signal: 6.44 upbm affinity estimate (log intensity, higher = more binding, comparable within an allelic series)
HESX1 [12]
  binding signal: 6.38 upbm affinity estimate (log intensity, higher = more binding, comparable within an allelic series)
HESX1 [15]
  binding signal: 6.54 upbm affinity estimate (log intensity, higher = more binding, comparable within an allelic series)

## GCCAGCGA
HESX1 [1]
  binding signal: 6.34 upbm affinity estimate (log intensity, higher = more binding, comparable within an allelic series)
HESX1 [5]
  binding signal: 6.55 upbm affinity estimate (log intensity, higher = more binding, comparable within an allelic series)
HESX1 [10]
  binding signal: 6.49 upbm affinity estimate (log intensity, higher = more binding, comparable within an allelic series)
HESX1 [12]
  binding signal: 6.48 upbm affinity estimate (log intensity, higher = more binding, comparable within an allelic series)
HESX1 [15]
  binding signal: 6.56 upbm affinity estimate (log intensity, higher = more binding, comparable within an allelic series)

## ACCGTCCG
HESX1 [1]
  binding signal: 6.56 upbm affinity estimate (log intensity, higher = more binding, comparable within an allelic series)
HESX1 [5]
  binding signal: 6.57 upbm affinity estimate (log intensity, higher = more binding, comparable within an allelic series)
HESX1 [10]
  binding signal: 6.49 upbm affinity estimate (log intensity, higher = more binding, comparable within an allelic series)
HESX1 [12]
  binding signal: 6.5 upbm affinity estimate (log intensity, higher = more binding, comparable within an allelic series)
HESX1 [15]
  binding signal: 6.47 upbm affinity estimate (log intensity, higher = more binding, comparable within an allelic series)
